Compounds with a hit are over-represented: about 14% of the library has one in this group of screens.
LmPK inhibitor: LmPK (Leishmania mexicana) enzyme inhibition | actives 0.37% (n = 290,000) | purified LmPK, Kinase-Glo ATP luminescence, 1 h | Potency, µM (highest dose often 57.5 µM), for the others: at the highest dose activity change, negative = inhibition, actives largely listed as inhibitors; note: potency is the fitted concentration of half-maximal effect; % is set by controls: 0 for no effect and ±100 for the full control effect
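Pyruvate kinase activity monitored as ATP production (luciferase luminescence). Conditions: 0.1 nM enzyme, 0.5 mM PEP, 0.1 mM ADP, 1 h, RT; normalized against uninhibited and no-enzyme wells.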
FBPA Giardia inh: Giardia lamblia aldolase inhibition; A8B2U2; purified Giardia FBPA; Potency, µM (highest dose often 59.6 µM), for the others: at the top dose activity, negative = inhibition, usual class: inhibitors; actives 0.71% (n = 290,000); AID 2451; note: potency is the fitted concentration of half-maximal effect; % is set by controls: 0 for no effect and ±100 for the full control effect; nearly all actives have a fitted effect of over 55% in size
Target sequence (A8B2U2 whole entry, looked up): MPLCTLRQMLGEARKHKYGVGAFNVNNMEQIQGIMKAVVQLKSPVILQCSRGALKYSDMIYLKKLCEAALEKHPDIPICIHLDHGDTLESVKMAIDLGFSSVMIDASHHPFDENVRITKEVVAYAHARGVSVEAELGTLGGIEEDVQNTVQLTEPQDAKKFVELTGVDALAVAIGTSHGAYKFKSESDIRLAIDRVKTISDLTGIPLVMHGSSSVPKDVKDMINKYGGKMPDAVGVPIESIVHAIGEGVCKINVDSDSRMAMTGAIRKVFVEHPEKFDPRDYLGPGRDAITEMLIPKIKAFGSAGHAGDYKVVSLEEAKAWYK
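Giardia FBPA (40 nM reagent) was preincubated 10 min at RT with compound (up to 57.5 uM final), then substrate plus GAPDH/TPI/NAD/arsenate coupling system with diaphorase/resazurin was added; resorufin fluorescence (525/598 nm) was read after 20 min.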
Cycloheximide cs: counter-screen for Shiga toxin inhibitors: cycloheximide protein synthesis inhibition | cell reporter, cycloheximide protein synthesis inhibition counterscreen | max response, % | actives 12% (n = 300,000) | AID 2314; in the data active = max response mostly above about 13%, no sharp cut-off; inactive = mostly below about 14%; note: read at 38.3 µM for the half of the compounds with a filed dose; 0% is about no effect
NS1 inh: inhibitors of influenza NS1 protein function; Potency, µM (top dose mostly 46.1 µM), for inactives: at the top dose activity, positive = more growth; actives 0.4% (n = 270,000); calls by dose curve; note: potency is the fitted concentration of half-maximal effect; actives are rising curves; nearly all actives have a fitted effect of over 50% in size
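Read-out: OD600 growth recovery of NS1-expressing budding yeast. Cells grown overnight at 30C in -URA glucose medium, washed, resuspended and diluted 1:100 in 2% galactose assay medium, pH 6.0. Same strain lacking NS1 served as positive control.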
Shiga toxin inh: blocks Shiga toxin action in Vero cells | AID 2315 | actives 9.2% (n = 290,000) | Vero cells, Shiga toxin protein synthesis inhibition reporter | inhibition, % at 38.7 µM; in the data active = inhibition mostly above about 28%, no sharp cut-off; inactive = mostly below about 43%; note: 0% is about no effect
* hit, by the source's call; i = inactive; ? = inconclusive; . = not tested or not shown; + = active, no number; ! = not active in a repeat; [ ] = another dose, or the depositor's remark. Unless noted, calls come from the whole dose curve; as a rule, active = well fitted curve in the direction sought with a large enough effect; inconclusive = small, poorly fitted or top-dose-only effect, or another doubt; inactive = no such curve, though single readings can be large; an effect the other way counts as inactive or inconclusive.

SMILES | LmPK inhibitor | FBPA Giardia inh | Cycloheximide cs | NS1 inh | Shiga toxin inh
CCOC(=O)C1C(C(=O)OC)=C(c2ccc(F)cc2)c2ccc(OC)cc2N1S(=O)(=O)C(F)(F)F (stereo unspecified) | . | -11% | 6 | . | 28
O=C(Nc1nnc(SCC(=O)N2CCOCC2)s1)c1ccccc1 | -7% | -4% | 22* | 21% | 13
CCCc1nnc(NC(=O)c2cc3ccccc3oc2=O)s1 | -2% | -5% | -1 | 0% | 10
COc1ccc(CNc2ccc([N+](=O)[O-])cn2)cc1 | -3% | 3% | 28* | 1% | 59*
O=C1CSc2nc3ccccc3n21 | 0% | -3% | 21* | -7% | 19
O=C(c1ccccc1)c1ccc(Cn2cc(-c3ccccc3)nn2)cc1 | 0% | -11% | 24* | -13% | 57*
COc1ccc(/C=C2\N=C(SC)NC2=O)cc1 | 1% | ? | 25 | -18% | 120*
CCCCNc1ncnc2c1cnn2-c1ccc(C)cc1C | 0% | -8% | 15* | -181% | 14
COc1ccc(OC)c(C2=NOC(C(=O)N3CCCc4ccccc43)C2)c1 (stereo unspecified) | 8% | 1% | 56* | -117% | 84*
O=C(O)/C=C/C(=O)Nc1ccc(S(=O)(=O)N2CCCC2)cc1 | -1% | 14% | 8 | . | 13
Cc1cc(C)cc(-c2nc(-c3ccncc3)no2)c1 | -6% | 4% | 11* | -37% | 65
COc1cc(O)c(C(CC(=O)N2CCCCC2)c2cc(OC)c(OC)c(OC)c2)c(OC)c1 (stereo unspecified) | 0% | -21% | 47*! | -4% | 81*!
CN(C)c1ccnc2sc3c(=O)n(-c4ccccc4)cnc3c12 | 4% | -4% | 12* | -2% | 19
COc1ccc2c(c1)O[C@@H](c1cccc(C(F)(F)F)c1)[C@H](OC(=O)Nc1ccc(C)c(Br)c1)C2=O | . | 2% | . | . | .
Cn1c(SCC(=O)Nc2ccc(Cl)cc2F)nnc1-c1ccco1 | 3% | -3% | -1 | -19% | -10
O=C(CSc1n[nH]c(-c2ccncc2)n1)c1ccccc1 | -9% | 6% | -1 | -7% | 21
CCC(=O)N(Cc1cc(=O)[nH]c2ccccc12)c1ccc(OC)cc1 | 4% | 1% | 3 | 4% | -11
NC(=O)C1=C[C@@H](c2ccc(Br)cc2)C[C@@H](OCCCCO)O1 | 6% | ? | 7.8* | -1% | 19
O=S(=O)(c1ccc(Cl)cc1)N1CCN(S(=O)(=O)c2ccc3c(c2)OCCO3)CC1 | . | . | -8 | . | -7
O=c1oc(-c2ccccc2)nc2sc3c(c12)CCC3 | -26% | 1% | 70* | -1% | 70*
COc1ccc(Nc2nc(=O)c3cc([N+](=O)[O-])ccc3s2)cc1 | 4% | -11% | 4 | 5% | -4
O=C(CSc1nnc(NC(=O)c2ccc(F)cc2F)s1)NC1CCCC1 | 1% | -10% | 22* | 1% | 28
COC(=O)c1cc(NC(=O)c2ccc(OC)cc2)c(=O)oc1C | 6% | 0% | 17 | . | 25
Cc1cccc(-c2nc(-c3ccncc3)no2)c1 | -13% | 9% | 40* | -25% | 133*
N#CCCn1c(=O)cnc2cnc(Oc3ccccc3)nc21 | . | -1% | . | . | .
SMILES | LmPK inhibitor | FBPA Giardia inh | Cycloheximide cs | NS1 inh | Shiga toxin inh
CCOC(=O)c1ncc2[nH]c3cccc(OC(C)C)c3c2c1C | . | -24% | 11 | . | 9
O=C(CNC(=O)C1CCCCC1)Nc1ccc(Cl)cc1 | 0% | 2% | 23* | 7% | 30*
O=C(CCSc1nnc(-c2ccccc2)o1)N1CCOCC1 | -8% | 1% | 14 | -10% | 34
Cc1ccc(N2CC(O)=C(c3ccccc3)C2=N)cc1 | 5% | 9% | 18* | . | 24
COC(=O)[C@@]1(Cc2ccccc2)[C@H]2c3cc(C(=O)N(C)C)n(Cc4c(CO)[nH]cc(C)c4=O)c3C[C@H]2CN1C(=O)c1ccccc1 | . | 1% | . | . | .
O=C(c1ccncc1)N1CCC2(CC1)CN(Cc1cc(C(F)(F)F)cc(C(F)(F)F)c1)C2 | . | -1% | . | . | .
Cc1ccc(NC(=O)c2ccc(OC(F)F)cc2)cc1S(=O)(=O)N(C)C | -1% | -10% | 29* | 8% | 0
CC(=O)Nc1cc(NC(C)=O)c2nc(N)sc2c1 | 1% | -9% | -2 | -6% | -12
O=C(Oc1ccccc1C(=O)Nc1ccccc1)c1ccc(Br)c([N+](=O)[O-])c1 | -2% | 1% | 50* | -41% | 26*
O=C(COC(=O)CNC(=O)C1CCCCC1)Nc1ccc2c(c1)OCCO2 | 2% | 5% | 26* | . | 43
COc1ccccc1CNC(=O)/C(C#N)=C/c1ccc(OC)c(OC)c1OC | 5% | -7% | -3 | 0% | -18
CC(=O)Nc1cc(C)c2nc(NC(C)=O)sc2c1 | 0% | 0% | 30* | 8% | 60*
N#Cc1c(-c2ccco2)c2c([nH]c1=S)CCCC2 | 3% | ? | 2 | ? | -4
CCCCCC/C=C1\CC(C(=O)OCC)Oc2ccccc21 (stereo unspecified) (tested in a mixture with another compound) | . | 3%[89.2 µM] | 3 | . | i
CC(C)CCCC(C)C1CCC2C3CC(O)[C@@]4(O)CC(O)CC[C@@]4(C)C3CC[C@@]12C (stereo partly specified) | . | -5% | . | . | .
CCc1[nH]nc(C(=O)N2CCCC(C(=O)c3cccc(OC(C)C)c3)C2)c1C (stereo unspecified) | 11% | . | 24* | -16% | 51*
Cc1ccc(N(C(=O)c2csnn2)C(C(=O)NC2CCCCC2)c2cccnc2)cc1C (stereo unspecified) | 0% | 10% | -3 | 8% | -1
Cc1nc(C2COc3ccccc3O2)sc1C(=O)O (stereo unspecified) | ? | 9% | 13* | 1% | 71*
COc1ccccc1C(=O)Nc1ccc(C(=O)c2ccccc2)cc1 | -1% | -25% | 27* | -2% | 62*
CCc1nnc(NC(=O)CN2CCN(Cc3cccc(F)c3)CC2)s1 | -5% | . | 7 | 8% | -8
COC(=O)c1nc(-c2ccc3c(n2)C(=O)C(N)=C(OC)C3=O)c(N)c(-c2ccc(OC)c(OC)c2O)c1C | -8% | 10µM* | 11 | ? | -7
O=C(O)c1cc(N/N=C2/CC(c3ccccc3)Oc3ccccc32)ccc1Cl (stereo unspecified) | 9% | 0% | 40* | 2% | 54*
Cc1ccc(-c2cc(C(=O)N3CCCCC3)c3ccccc3n2)cc1C | -2% | -15% | 23* | . | 33
O=[N+]([O-])c1ccc(NCc2ccccn2)nc1 | -3% | 2% | 16* | 13% | 47*
CN(C(=O)COC(=O)c1ccccc1C(=O)N(C)c1ccccc1)c1ccccc1 | -3% | . | 4 | -2% | 25
COc1ccc(NC(=O)c2cc(S(=O)(=O)N3CCc4ccccc43)cn2C)cc1OC | 1% | 0% | -4 | 6% | -6
COCCN1CC(CNC(=O)c2cc(COc3ccccc3SC)on2)CC1=O (stereo unspecified) | -4% | 5% | 12* | -6% | 20
Cc1ccc(C)c2c1N(Cc1ccccc1)C(=O)C21OCCO1 | 1% | 0% | -3 | 8% | 4
CCOC(=O)c1ccc(Nc2ccc([N+](=O)[O-])cn2)cc1 | -1% | 3% | 31* | 1% | +
